Inconclusive results are not listed. Activity calls are given as the source filed them. Unless noted, calls follow the shape of the full dose curve.
Columns and labels:
[1] = Nuclear factor erythroid 2-related factor 2/antioxidant responsive element (Nrf2/ARE) small molecule agonists: qHTS cell viability counter screen in human keratinocytes (AID 1919968; active = well fitted curve in the direction sought with a large enough effect in the repeat runs; an effect the other way counts as inactive or inconclusive; also: nearly all actives have a fitted effect of over 55% in size)
Outline: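 Cells of the KeratinoSens line were plated at 1,500 per well and left for 5 h before compound transfer from DMSO stocks. After a 23 h incubation (37 C, 5% CO2), CellTiter-Fluor was added. Signal was taken as fluorescence intensity 1 h later.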

[2] = Nuclear factor erythroid 2-related factor 2/antioxidant responsive element (Nrf2/ARE) small molecule agonists: luciferase reporter gene qHTS assay in human keratinocytes (AID 1919969); also: nearly all actives have a fitted effect of over 35% in size; also: potency is read from the fitted curve at half-maximal effect
[3] = biological target: Gonadotropin-releasing hormone receptor (Homo sapiens) (UniProt P30968); assay: Human gonadotropin-releasing hormone receptor (GnRHR) small molecule agonists, calcium flux assay in GnRHR-HEK293 cells (AID 1920063); also: nearly all actives have a fitted effect of over 35% in size
Gonadotropin-releasing hormone receptor (Homo sapiens), sequence (P30968 whole entry, looked up): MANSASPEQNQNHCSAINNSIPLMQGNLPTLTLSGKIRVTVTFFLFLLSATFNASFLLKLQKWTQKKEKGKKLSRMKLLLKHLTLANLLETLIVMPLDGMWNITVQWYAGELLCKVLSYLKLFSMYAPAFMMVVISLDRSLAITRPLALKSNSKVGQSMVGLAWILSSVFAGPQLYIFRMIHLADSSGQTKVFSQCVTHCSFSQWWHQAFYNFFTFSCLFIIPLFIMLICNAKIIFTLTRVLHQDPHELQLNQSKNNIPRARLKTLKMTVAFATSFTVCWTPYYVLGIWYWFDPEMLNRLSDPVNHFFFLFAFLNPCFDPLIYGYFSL
Outline: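 Compounds dissolved in DMSO are pin-transferred onto dye-loaded GnRHR-HEK293 cells, which were seeded 18 h before at 37 C/5% CO2. Calcium signal is read as fluorescence intensity at 1 s intervals for 3 min.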

[4] = biological target: KiSS-1 receptor (Homo sapiens) (UniProt Q969F8); assay: Human kisspeptin (KISS1R) small molecule agonists, calcium flux assay in KISS1R-HEK293 cells (AID 1920064; active = well fitted curve in the direction sought with a large enough effect in the repeat runs; an effect the other way counts as inactive or inconclusive)
KiSS-1 receptor (Homo sapiens), sequence (Q969F8 whole entry, looked up): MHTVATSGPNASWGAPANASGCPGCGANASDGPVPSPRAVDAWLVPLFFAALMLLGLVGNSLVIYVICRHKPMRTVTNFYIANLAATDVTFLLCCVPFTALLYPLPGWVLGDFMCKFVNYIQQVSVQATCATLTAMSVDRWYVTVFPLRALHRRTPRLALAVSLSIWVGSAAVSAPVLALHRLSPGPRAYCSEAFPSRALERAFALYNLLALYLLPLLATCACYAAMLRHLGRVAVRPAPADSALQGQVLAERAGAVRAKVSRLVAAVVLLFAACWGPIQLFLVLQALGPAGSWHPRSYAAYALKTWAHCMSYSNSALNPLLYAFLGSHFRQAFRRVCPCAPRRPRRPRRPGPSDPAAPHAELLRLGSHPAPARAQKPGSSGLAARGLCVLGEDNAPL
Outline: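 Cell line: HEK293, stable human KISS1R. Dye loading 1 h at 37 C after 18 h culture. Read: kinetic fluorescence, 480/540 nm, 3 min at 1 s intervals.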

[5] = G protein-coupled receptor (GPCR) small molecule agonists, calcium flux assay: HEK293 wild type cell line counter screen (AID 1920065)
Outline: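 Tox21 10K compounds, 15 concentrations each in triplicate, pin-transferred in DMSO onto dye-loaded cells; kinetic read at 480/540 nm for 3 min, 1 s intervals.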

[6] = p53 small molecule agonists, cell-based qHTS assay with rat liver microsomes (AID 1963578)
Outline: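 Agonist mode in p53RE-bla reporter cells, with compounds co-incubated 16 h at 37 C alongside 0.5 mg/mL rat liver microsomes and 0.5 mg/mL NADPH (final), followed by a 2 h LiveBLAzer detection step.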

[7] = p53 small molecule agonists, cell-based qHTS assay with human liver microsomes: qHTS cell viability counter screen (AID 1963579); also: nearly all actives have a fitted effect of over 45% in size
Outline: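 Metabolically activated exposure: compounds, human liver microsomes and NADPH (0.5 mg/mL final apiece) were added to p53RE-bla cells seeded 5 h earlier, left 16 h at 37 C, and then assessed for viability by CellTiter-Glo luminescence.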

[8] = p53 small molecule agonists, cell-based qHTS assay with rat liver microsomes: qHTS cell viability counter screen (AID 1963580); also: nearly all actives have a fitted effect of over 45% in size
Outline: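 Cytotoxicity counter screen: intracellular ATP measured by CellTiter-Glo luminescence in the same wells as the beta-lactamase reporter read, on HCT-116 p53RE-bla cells exposed 16 h at 37 C to compounds with rat liver microsomes and NADPH, each 0.5 mg/mL final.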

[9] = p53 small molecule agonists, cell-based qHTS assay: qHTS cell viability counter screen (AID 1963581); also: nearly all actives have a fitted effect of over 45% in size
Outline: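 ATP content measured by luminescence in HCT-116 p53RE-bla cells treated 16 h at 37 C, same wells as the reporter screen.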

[10] = p53 small molecule agonists, cell-based qHTS assay (AID 1963582; active = well fitted activation curve with a large enough effect in the signal ratio in the repeat runs, not every such curve was filed as active; the % refers to the signal ratio)
Outline: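 16 h compound exposure (37 C) of p53 response element–bla cells, preceded by 5 h recovery at 37 C/5% CO2; read-out via LiveBLAzer B/G FRET substrate, 2 h RT, fluorescence intensity.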

[11] = biological target: 5-hydroxytryptamine receptor 2A (Homo sapiens) (UniProt P28223); assay: 5-hydroxytryptamine receptor 2A (HTR2A) small molecule antagonists, cell-based qHTS assay (AID 1963586); also: nearly all actives have a fitted effect of over 45% in size
5-hydroxytryptamine receptor 2A (Homo sapiens), sequence (P28223 whole entry, looked up): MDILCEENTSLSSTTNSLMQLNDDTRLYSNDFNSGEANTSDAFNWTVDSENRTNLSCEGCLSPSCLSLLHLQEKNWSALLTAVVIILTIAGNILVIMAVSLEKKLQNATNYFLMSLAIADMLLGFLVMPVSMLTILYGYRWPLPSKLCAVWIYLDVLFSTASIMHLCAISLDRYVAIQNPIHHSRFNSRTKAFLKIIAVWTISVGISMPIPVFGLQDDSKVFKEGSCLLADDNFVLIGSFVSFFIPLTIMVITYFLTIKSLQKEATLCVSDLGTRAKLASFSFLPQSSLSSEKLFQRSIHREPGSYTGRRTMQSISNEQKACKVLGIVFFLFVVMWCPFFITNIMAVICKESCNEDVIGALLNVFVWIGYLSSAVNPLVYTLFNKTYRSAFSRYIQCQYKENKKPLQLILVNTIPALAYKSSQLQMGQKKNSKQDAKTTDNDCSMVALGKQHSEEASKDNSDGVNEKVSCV
Outline: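 CHO cells stably expressing human HTR2A were plated for 18 h at 37 C, then loaded with calcium dye for 1 h. Compounds were preincubated 5 min at room temperature before DOI (4 nM solution) was added. Kinetic fluorescence was read for 3 min.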

[12] = biological target: 5-hydroxytryptamine receptor 2A (Homo sapiens) (UniProt P28223); assay: 5-hydroxytryptamine receptor 2A (HTR2A) small molecule agonists, cell-based qHTS assay (AID 1963587); also: nearly all actives have a fitted effect of over 30% in size
Outline: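 CHO cells stably expressing human HTR2A, plated 18 h, loaded with calcium dye 1 h at 37 C. Agonist mode: compounds added and intracellular calcium fluorescence recorded kinetically for 2 min at 1 sec intervals.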

[13] = biological target: Muscarinic acetylcholine receptor M1 (Homo sapiens) (UniProt P11229); assay: Cholinergic receptor muscarinic 1 (CHRM1) small molecule antagonists, cell-based qHTS assay (AID 1963588); also: nearly all actives have a fitted effect of over 40% in size
Muscarinic acetylcholine receptor M1 (Homo sapiens), sequence (P11229 whole entry, looked up): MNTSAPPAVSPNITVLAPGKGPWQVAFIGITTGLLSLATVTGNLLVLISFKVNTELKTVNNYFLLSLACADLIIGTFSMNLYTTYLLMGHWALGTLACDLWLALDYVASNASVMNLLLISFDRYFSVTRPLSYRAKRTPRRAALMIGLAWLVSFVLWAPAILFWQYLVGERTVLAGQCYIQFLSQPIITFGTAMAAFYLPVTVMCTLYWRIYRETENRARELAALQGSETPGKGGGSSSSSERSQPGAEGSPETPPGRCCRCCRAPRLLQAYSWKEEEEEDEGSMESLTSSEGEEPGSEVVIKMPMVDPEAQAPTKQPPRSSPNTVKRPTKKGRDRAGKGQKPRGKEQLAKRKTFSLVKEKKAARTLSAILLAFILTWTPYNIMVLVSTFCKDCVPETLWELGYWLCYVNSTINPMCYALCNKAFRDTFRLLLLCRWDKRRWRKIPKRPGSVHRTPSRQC
Outline: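 Compounds were tested at 15 concentrations in three independent runs. Dye-loaded CHRM1-CHO cells were exposed 5 min at room temperature before stimulation by acetylcholine added at 50nM. Intracellular calcium was read kinetically on FDSS for 3 min.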

[14] = biological target: Muscarinic acetylcholine receptor M1 (Homo sapiens) (UniProt P11229); assay: Cholinergic receptor muscarinic 1 (CHRM1) small molecule agonists, cell-based qHTS assay (AID 1963589); also: nearly all actives have a fitted effect of over 35% in size
Outline: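 Homogeneous fluorescence calcium flux, agonist mode. Human M1-expressing CHO cells; compound dosed at 15 concentrations, three independent runs; signal sampled every 1 sec.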

[15] = cAMP Responsive Elements (CRE) small molecule agonists, cell-based qHTS assay (AID 1963590)
Outline: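 HEK 293T cells stably bearing CRE-bla were plated at 2,000 cells per well and rested 18 h. Compounds, positive controls or DMSO were added for 3 h at 37 C. LiveBLAzer B/G substrate was then loaded for 2 h at room temperature.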

[16] = cAMP Responsive Elements (CRE) small molecule antagonists, cell-based qHTS assay (AID 1963591; active = well fitted inhibition curve with a large enough effect in the signal ratio in the repeat runs, not every such curve was filed as active; the % refers to the signal ratio)
Outline: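 First, CRE-bla HEK293T cells settled 18 h at 37 C. Next, compound and 0.25 uM final NKH477 were applied for 3 h. Last, LiveBLAzer B/G substrate was loaded for 2 h at room temperature.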

[17] = biological target: Beta-2 adrenergic receptor (Homo sapiens) (UniProt P07550); assay: Adrenergic beta2 receptor (ADRB2) small molecule antagonists, cell-based qHTS assay (AID 1963592); also: series mostly up to about 92 µM; nearly all actives have a fitted effect of over 50% in size
Beta-2 adrenergic receptor (Homo sapiens), sequence (P07550 whole entry, looked up): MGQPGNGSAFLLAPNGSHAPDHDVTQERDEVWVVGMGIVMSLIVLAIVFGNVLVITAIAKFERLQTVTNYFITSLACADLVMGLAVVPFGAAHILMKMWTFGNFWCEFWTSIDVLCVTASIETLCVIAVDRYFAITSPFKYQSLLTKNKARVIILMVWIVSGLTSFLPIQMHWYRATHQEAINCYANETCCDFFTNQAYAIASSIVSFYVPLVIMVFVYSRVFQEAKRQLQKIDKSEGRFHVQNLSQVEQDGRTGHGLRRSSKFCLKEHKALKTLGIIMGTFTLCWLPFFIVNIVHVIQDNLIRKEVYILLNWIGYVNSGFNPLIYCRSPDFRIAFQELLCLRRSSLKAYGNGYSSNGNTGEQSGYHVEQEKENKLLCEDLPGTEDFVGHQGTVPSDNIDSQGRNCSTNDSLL
Outline: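 Assay format: CHO-ADRB2 cells, 18-20hr seeding at 37C/5% CO2, then compound plus 1nM isoproterenol agonist mix for 0.5hr RT. Homogeneous time-resolved fluorescence cAMP detection after 1hr, expressed as 665/615 nm ratio.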

[18] = biological target: D(2) dopamine receptor (Homo sapiens) (UniProt P14416); assay: Dopamine D2 receptor (DRD2) small molecule antagonists, cell-based qHTS assay (AID 1963595; active = well fitted inhibition curve with a large enough effect in the signal ratio in the repeat runs, with a control signal flat; the % refers to the signal ratio)
D(2) dopamine receptor (Homo sapiens), sequence (P14416 whole entry, looked up): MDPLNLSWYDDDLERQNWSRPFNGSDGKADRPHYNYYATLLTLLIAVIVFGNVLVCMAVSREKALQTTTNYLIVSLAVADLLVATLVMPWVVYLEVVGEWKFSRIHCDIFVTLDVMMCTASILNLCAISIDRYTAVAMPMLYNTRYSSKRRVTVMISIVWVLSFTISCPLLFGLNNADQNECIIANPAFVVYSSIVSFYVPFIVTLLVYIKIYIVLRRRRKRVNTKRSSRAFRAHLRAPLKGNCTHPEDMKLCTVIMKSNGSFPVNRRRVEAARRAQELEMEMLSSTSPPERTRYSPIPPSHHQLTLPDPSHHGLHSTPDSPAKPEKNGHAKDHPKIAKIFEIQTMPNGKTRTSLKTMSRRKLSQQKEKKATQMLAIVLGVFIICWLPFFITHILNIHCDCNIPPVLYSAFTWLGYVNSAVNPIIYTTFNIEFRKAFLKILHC
Outline: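 In this cell-based antagonist screen, compounds act for 10 min at room temperature before a 30 min challenge with 12 nM quinpirole and 200 nM NKH477. cAMP is quantified by HTRF competition in DRD2-HEK293 cells containing 0.1 mM Ro20-1724.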

[19] = biological target: D(2) dopamine receptor (Homo sapiens) (UniProt P14416); assay: Dopamine D2 receptor (DRD2) small molecule agonists, cell-based qHTS assay (AID 1963594); also: nearly all actives have a fitted effect of over 35% in size
Outline: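 HEK293 cells stably expressing human DRD2, pre-treated with PDE inhibitor Ro20-1724 (0.1 mM final) and compound 10 min at room temperature, then stimulated with NKH477 (200nM […]) for 30 min. cAMP read by HTRF (665/620 nm).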

[20] = biological target: Beta-2 adrenergic receptor (Homo sapiens) (UniProt P07550); assay: Adrenergic beta2 receptor (ADRB2) small molecule agonists, cell-based qHTS assay (AID 1963593);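 also: CHO cells stably overexpressing human ADRB2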
Outline: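 CHO cells stably over-expressing ADRB2 were plated overnight at 37C, then dosed with compounds plus a stimulation mix containing 100uM IBMX and 25uM Ro-20-1724 for 0.5hr at room temperature. cAMP was measured by HTRF competition, 1hr.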
% is scaled to controls: 0 for no effect and ±100 for the full control effect.

CN(C)CCCN(C)C
inactive: activity change, negative = cytotoxicity [1] 3.36% [at 8.39 µM] | activity, positive = activation [2] -12.5% [at 8.39 µM] | activity change [3] -0.775% [at 5.22 µM, stronger effect = higher value] | activation [4] -0.798% [at 6.97 µM] | activation [5] -1.22% [at 5.23 µM] | activation [6] 5.56% [at 5.99 µM] | activity change, negative = cytotoxicity [7] -2.9% [at 5.99 µM] | activity change, negative = cytotoxicity [8] 0.34% [at 5.99 µM] | activity change, negative = cytotoxicity [9] -23% [at 5.99 µM] | activation [10] 3.48% [at 5.99 µM] | activity, negative = inhibition [11] 12.1% [at 5.62 µM] | activation [12] -0.769% [at 7.02 µM] | activity, negative = inhibition [13] 1.9% [at 5.58 µM] | activation [14] -0.0477% [at 6.97 µM] | activation [15] -0.0363% [at 8.39 µM] | activity change, negative = inhibition [16] -6.12% [at 8.39 µM] | activity change, negative = inhibition [17] 3.37% [at 8.39 µM] | activity change, negative = inhibition [18] 3.98% [at 8.38 µM]

CC(COc1ccccc1)NN (centres undefined)
inactive: Potency [1] | Potency [2] | Potency [3] | Potency [4] | Potency [5] | Potency [6] | Potency [7] | Potency [8] | Potency [9] | Potency [10] | Potency [11] | Potency [12] | Potency [13] | Potency [14] | Potency [15] | Potency [16] | Potency [17] | Potency [19] | Potency [18]

COC(=O)c1cc(Cl)ccc1[N+](=O)[O-]
inactive: Potency [1] | Potency [2] | Potency [3] | Potency [4] | Potency [5] | Potency [6] | Potency [7] | Potency [8] | Potency [9] | Potency [10] | Potency [11] | Potency [12] | Potency [13] | Potency [14] | Potency [15] | Potency [19] | Potency [18]

O=[N+]([O-])c1cc[n+]([O-])cc1
active: Potency [2] 61.1 µM
inactive: Potency [1] | Potency [3] | Potency [4] | Potency [5] | Potency [6] | Potency [7] | Potency [8] | Potency [9] | Potency [10] | Potency [11] | Potency [12] | Potency [13] | Potency [14] | Potency [15] | Potency [16] | Potency [17] | Potency [20] | Potency [19] | Potency [18]
